HT1080-NT tox: kills 2HG-producing HT-1080-NT fibrosarcoma cells; HT-1080-NT fibrosarcoma viability, CellTiter-Glo ATP luminescence, 48 h; Potency, µM (doses to about 46.1 µM), for inactives: at the top dose activity, negative = less viability, actives largely listed as cytotoxic; hit rate 1.6% among 360,000;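 further: NT is the 2HG producing partner of a matched IDH1 knockdown line; 0% = DMSO-treated cells and -100% = media-only wells without cells; nearly all actives have a fitted effect of over 55% in size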
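Fibrosarcoma NT cells, 750 per well in 5% FBS RPMI, were exposed to compound for 48 hours. Viability: CellTiter-Glo luminescence.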
SW480 rereplic: inducers of DNA re-replication in SW480 colon cancer cells | hit rate 1.8% among 340,000 | SW480 DNA re-replication, Hoechst DNA content imaging, 48 h | Potency, µM (top dose mostly 46.1 µM), for inactives: top-dose re-replication activation, hits mostly activators; further: % of control where 0% means no effect; nearly all actives have a fitted effect of over 55% in size
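Compounds, transferred as 23 nL by pin tool, were incubated with cells for 48 hr; DNA content per nucleus was then quantified by Hoechst staining and fluorescence plate imaging.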
MCF10A rereplic: induces DNA re-replication in MCF 10a normal breast cells; MCF 10A DNA re-replication, Hoechst nuclear intensity, 48 h; Potency, µM (highest dose often 46.1 µM), inactives show at the highest dose activity, positive = re-replication, most hits filed as activators; hit rate 2.9% among 350,000; AID 624296; further: % of control where 0% means no effect; nearly all actives have a fitted effect of over 50% in size
HT1080 IDH1KD tx: kills HT-1080 cells with IDH1 knockdown; HT-1080 IDH1 knockdown viability, ATP luminescence, 48 h; hit rate 2% among 360,000; Potency, µM (highest dose often 46.1 µM), for inactives: top-dose activity, negative = toxicity, usual class: cytotoxic; AID 686971;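 further: 0% = DMSO wells and -100% = cell-free medium wells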
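Assay cells: HT-1080 with IDH1 knockdown, 750 per well, RPMI/5% FBS. Exposure: 48 h at 37 °C following 2 h pre-incubation. Read: CellTiter-Glo luminescence; fitted concentration-response, curve class assigned.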
KB-V1 MDR tox: KB-V1 MDR subline cytotoxicity; KB-V1 MDR cells viability, CellTiter-Glo, 72 h; Potency, µM (top dose mostly 46.1 µM), most hits filed as cytotoxic; hit rate 3.4% among 400,000; further: on the % scale 0 is the no-effect control and ±100 the full control effect; nearly all actives have a fitted effect of over 60% in size
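Potencies derive from concentration-effect curves fitted to normalized luminescence (CellTiter-Glo) of KB-V1 cells treated for 72 h at 37 degrees C in phenol-red-free DMEM containing 10% FBS.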
KB-3-1 tox: kills parental KB-3-1 adenocarcinoma cells; hit rate 1.4% among 400,000; Potency, µM (top dose mostly 46.1 µM), usual class: cytotoxic; AID 1347075; KB-3-1 viability, CellTiter-Glo ATP luminescence, 72 h; further: on the % scale 0 is the no-effect control and ±100 the full control effect; nearly all actives have a fitted effect of over 60% in size
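Luminescent ATP read-out (CellTiter-Glo) measures survival of drug-naive KB-3-1 cells after 72 h compound exposure at 37 °C. Titration series was screened from lowest to highest concentration, with DMSO vehicle plates as background controls.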
Starred values were filed as active, the others as inactive; i = inactive; u = inconclusive; x = no result shown; [ ] = dose if it differs, or a comment. Hits are enriched below; roughly 7.9% of the tested compounds scored in any of these assays. The call rests on the fitted dose curve; in most records, active means well fitted curve in the direction sought with a large enough effect; inconclusive means small, poorly fitted or top-dose-only effect, or another doubt; inactive means no such curve, though single readings can be large; an effect the other way counts as inactive or inconclusive. Potency means the concentration at half of the fitted maximal effect.

SMILES	HT1080-NT tox	SW480 rereplic	MCF10A rereplic	HT1080 IDH1KD tx	KB-V1 MDR tox	KB-3-1 tox
N=c1c2c(ncn1CCN1CCOCC1)Oc1cc(O)ccc1C2c1ccccc1 (stereo not given)	u	-19%	23%	-15%	i	i
Cc1cccnc1C1=NOC(Cc2ccccc2)C(=O)N1Cc1ccccc1F (stereo not given)	0%	x	x	-2%	u	i
COc1ccc(N2CCN(C(=O)CCc3c[nH]c4ccccc34)CC2)cc1	-1%	9%	1%	5%	i	i
CCOC(=O)c1c(C)[nH]c(C)c1S(=O)(=O)N1CCCC(C(=O)Nc2ccc(F)cc2F)C1 (stereo not given)	x	x	x	x	i	i
COc1ccc(/C=N/NC(=O)c2ccn[nH]2)cc1COc1ccc(Cl)cc1Cl	u	u	12µM*	3%[9.24 µM]	i	i
COc1cc(C(=O)N2CCCN(c3nc4cc(C)ccc4cc3C#N)CC2)cc(OC)c1OC	-8%	-5%	u	0%	18µM*	i
Cc1n(Cc2ccccc2)c2ccccc2[n+]1Cc1ccccc1	-16%	1%	16%	u	i	6.5µM*
CCSc1nc2n(n1)C(c1cccc(F)c1)C1=C(CCCC1=O)N2 (stereo not given)	5%	-6%	-1%	10%	13µM*	i
Cc1ccccc1OCC(=O)Nc1ccc2c(c1)n(C)c(=O)n2C	0%	-20%[1.84 µM]	5%	-17%	13µM*	i
COc1cccc(NC(=O)COC(=O)c2ccccc2C(=O)N(C)c2ccccc2)c1	0%	-2%	6%	-12%	23µM*	i
COc1ccccc1N1CCN(C(=O)c2ccc3[nH]c4c(c3c2)CC(C)CC4)CC1 (stereo not given)	u	11%	u	u	21µM*	i
CCOC(=O)c1c(CSc2ccccc2)n(C)c2cc(Br)c(OCC(O)CNC(CO)(CO)CO)cc12 (stereo not given)	-5%	u	21µM*	-16%	i	u
O=S(=O)(c1ccc2ccccc2c1)N1CCN(C2CCN(Cc3ccccc3)CC2)CC1	-19%	-4%	1%	-25%	7.3µM*	i
CN(C(=O)COC(=O)c1n[nH]c(=O)c2ccccc12)c1ccccc1	8%	-2%	0%	-4%	i	i
CCCOc1ccc(C2C(=O)N(C3CCCCC3)CC(=O)N2C2CCCCC2)cc1OC (stereo not given)	x	x	x	x	i	i
COc1ccccc1NC(=O)O/N=C(\N)c1ccccc1	4%	12µM*	u	u	i	i
O=C1C(=O)N(CNc2ccccn2)c2ccccc21	u	12µM*	7.3µM*	-22%	i	u
COCCn1c(C)cc(C(=O)COC(=O)c2n[nH]c3ccccc23)c1C	-10%	2%	u	-15%	9.2µM*	i
Cc1ccc(Cn2c(SCc3ccc(C(=O)NC4CCCC4)cc3)nc3ccncc32)cc1	x	x	x	x	i	23µM*
O=C(O)c1n[nH]c2c1CCCC2	7%	-4%	-5%	12%	i	i
CCO/N=C/c1ccc(OC)c(Oc2nc(OC)cc(OC)n2)c1	-16%	-1%	u	-19%	i	i
COc1ccc(-c2ccc(C(=O)Nc3ccc(NC(C)=O)cc3)c3occc23)c(C)c1	-3%	x	x	-6%	i	i
CCOC(=O)[C@]12CCC=C1N(Cc1ccc(Cl)cc1Cl)C(=O)[C@H](CC(=O)N1CCN(C(=O)c3ccco3)CC1)C2	-13%	x	x	u	10µM*	i
CC(=O)Nc1cc(-c2ccc(N)cc2)cn2c(-c3cccc(C(F)(F)F)c3)cnc12	-3%	x	x	-17%	i	i
O=C(N/N=C/c1ccc([N+](=O)[O-])o1)c1cc(-c2cccc(Br)c2)nc2ccccc12	u	15%[9.22 µM]	29%	u	u	u
SMILES	HT1080-NT tox	SW480 rereplic	MCF10A rereplic	HT1080 IDH1KD tx	KB-V1 MDR tox	KB-3-1 tox
Cc1ccc2nc(SC(C)C(=O)NC3CCCc4ccccc43)[nH]c2c1 (stereo not given)	-1%	x	u	-17%	21µM*	i
CCN(CC(=O)NCCN1CCOCC1)S(=O)(=O)c1ccc(F)cc1	22%	-6%	-13%	18%	i	i
COc1ccc2ccc(O)c(CN(C)CC(=O)Nc3ccccc3C(F)(F)F)c2c1	u	-22%	u	-30%	i	i
O=[N+]([O-])c1ccc(S(=O)(=O)N2CCN(c3nc(-c4cccs4)nc4ccccc34)CC2)cc1	x	x	x	x	i	i
NCCNC(=O)c1ccc(Cl)cn1	x	-3%	-10%	x	x	x
COc1ccc(OC)c(C2=Nn3c(nnc3-c3cc(OC)c(OC)c(OC)c3)SC2)c1	u	23%	-1%	u	1.3µM*	i
Cc1ccsc1C(=O)NCC(c1cccs1)N1CCOCC1 (stereo not given)	18µM*	x	x	u	u	i
Cc1nn(C)cc1C(=O)/C=C/c1ccc([N+](=O)[O-])cc1	23µM*	u	u	u	u	u
COC(=O)c1sccc1S(=O)(=O)N(CC(=O)NCc1ccc(C)cc1)c1ccccc1	x	x	x	x	i	i
CCCCCCCCSc1nnc(CSc2nc3nc(C)cc(C)n3n2)o1	-5%	-5%	u	12%	2.6µM*	u
N#CC1=C(S)N(c2ccccc2)C(c2ccc(-c3cccc(Cl)c3)o2)NC1=O (stereo not given)	1%	23µM*	u	5%	i	i
COc1ccccc1NC(=O)NNC(=O)CCN1CCOCC1	15%	-19%	2%	5%	u	i
COC(=O)c1cc2c([nH]c1=O)CCCC2=O	-3%	0%	-16%	-3%	u	i
Cc1ccc(-n2ncc(C(=O)Nc3ccc4c(c3)OCO4)c2C2CCN(C(=O)OC(C)(C)C)CC2)c(C)c1	x	x	x	x	i	i
c1ccc(CN2CCN(c3nc(N4CCOCC4)c4ccccc4n3)CC2)cc1	-3%	u	16µM*	-14%	u	i
CCc1ccc(-n2cccc2/C=C2/C(=N)N3C(=NC2=O)SN=C3S(C)(=O)=O)cc1	-10%	0%	u	-9%	i	i
Cc1ccc(C)c(OCCC(=O)N2CCN(S(=O)(=O)c3cc(C)ccc3C)CC2)c1	-4%	9%	u	-1%	u	u
COc1ccc(-c2nnn(CC#N)n2)cc1OC	4%	-8%	-3%	2%	i	i
Cc1ccc(C(=O)/C=C/c2ccc3ncccc3c2)cc1	-13%	u	18µM*	-24%	i	i
CCOc1ccc(-c2[nH]ncc2-c2ccccc2)c(O)c1	-1%	-1%	-2%	-6%	i	i
O=C(COc1ccc(Cl)cc1)Nc1cc2c3c(c1)CC(=O)N3CCC2	-4%	-4%	1%	-1%	i	i

Screening results deposited in PubChem by National Center for Advancing Translational Sciences (NCATS).
